Compound activity: PubChem, National Center for Advancing Translational Sciences (NCATS)
Luc counter = Kinase-Glo luciferase inhibition (counter-screen); Kinase-Glo luciferase, ATP luminescence, 8 min; Potency, µM (series often up to 38.3 µM), inactives show top-dose activity change, negative = inhibition, actives largely listed as inhibitors; actives 0.28% (n = 200,000); also: % is scaled to controls: 0 for no effect and ±100 for the full control effect; nearly all actives have a fitted effect of over 60% in size
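Kinase-Glo luciferase light output from ATP and luciferin was measured with 10 uM ATP, within the enzyme's linear range. Buffer: 50 mM imidazole pH 7.2, 50 mM KCl, 7 mM MgCl2, 0.01% Tween 20, 0.05% BSA; luminescence read after 8 min at ambient temperature.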
FLuc modulator = firefly luciferase modulation, counter-screen for miR-21 project. P08659. purified FLuc, Km substrates, luminescence inhibition. Potency, µM (doses to about 57.5 µM), without a hit: at the top dose activity change, negative = inhibition, hits mostly inhibitors. actives 6.9% (n = 360,000);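 also: plate controls were vehicle for no effect and reference inhibitor for full effect; nearly all actives have a fitted effect of over 55% in size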
Target sequence (P08659 whole entry, looked up): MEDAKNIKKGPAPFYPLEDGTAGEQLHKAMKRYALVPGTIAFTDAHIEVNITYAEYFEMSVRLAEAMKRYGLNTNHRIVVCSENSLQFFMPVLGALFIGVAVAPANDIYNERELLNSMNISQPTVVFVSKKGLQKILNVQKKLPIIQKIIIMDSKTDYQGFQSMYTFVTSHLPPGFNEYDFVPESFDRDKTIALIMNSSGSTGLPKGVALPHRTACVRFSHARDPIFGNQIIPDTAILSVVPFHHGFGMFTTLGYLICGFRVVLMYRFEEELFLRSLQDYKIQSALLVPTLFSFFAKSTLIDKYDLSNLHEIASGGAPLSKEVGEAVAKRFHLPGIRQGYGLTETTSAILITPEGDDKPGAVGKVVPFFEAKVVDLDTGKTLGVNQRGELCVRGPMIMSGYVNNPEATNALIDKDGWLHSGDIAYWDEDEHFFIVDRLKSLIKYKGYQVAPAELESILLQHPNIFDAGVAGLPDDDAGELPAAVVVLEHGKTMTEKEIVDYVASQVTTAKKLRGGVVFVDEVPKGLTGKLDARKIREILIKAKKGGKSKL
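Purified P. pyralis luciferase (10nM final) with 10uM D-luciferin and 10uM ATP (Km levels) in 50mM Tris acetate pH 7.5, 10mM Mg acetate, 0.01% Tween-20, 0.05% BSA; qHTS 6-point titration, ~60 µM downward; luminescence read.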
NPC1 promoter act = activators of NPC1 promoter. Potency, µM (top dose mostly 9.22 µM), without a hit: at the top dose activation, usual class: activators. AID 485313. Huh7 NPC1 promoter luciferase reporter, 24 h. actives 2.4% (n = 320,000); also: % of control where 0% means no effect; nearly all actives have a fitted effect of over 60% in size
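Luciferase expression driven by the NPC1 promoter was measured in stably transfected Huh7 cells after a 24 h compound incubation, using a luciferase reagent and a luminescence read.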
SMN2 splice enh = increases expression of the SMN2 splice variant | HEK293 SMN2-luciferase splicing reporter, luminescence, 30-36 h | Potency, µM (doses to about 46.1 µM), for the others: at the highest dose activity change, positive = activation, hits mostly activators | actives 2.8% (n = 210,000) | AID 1458; also: % of control where 0% means no effect; nearly all actives have a fitted effect of over 55% in size
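HEK293 cells carry an SMN2 minigene-luciferase reporter in which exon 7 inclusion puts luciferase in frame. Cells were seeded at 2000 cells/well, attached for 10-12 hours, then exposed to compounds for 30-36 hours at 37C before ONE-Glo luminescence.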
ELG1 genotoxic = inducers of genotoxicity in HEK293T ELG1-luciferase cells; actives 1.3% (n = 330,000); AID 504466; HEK293T ELG1-luciferase reporter, luminescence, 16 h; Potency, µM (doses to about 46 µM), without a hit: at the highest dose activity change, positive = activation, actives largely listed as activators; also: % of control where 0% means no effect; nearly all actives have a fitted effect of over 60% in size
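Screening used a luciferase reporter fused to human ELG1 in HEK293T cells. Luminescence was read on a CCD plate imager after 16 hr exposure and 30 min ONE-Glo incubation.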
Rab9 prom act = activators of Rab9 promoter; AID 485297; Huh7 Rab9 promoter-luciferase reporter, luminescence, 24 h; Potency, µM (titrated, usually from 9.22 µM), without a hit: top-dose activation, negative = inhibition, most hits filed as activators; actives 2.8% (n = 320,000); also: % of control where 0% means no effect; nearly all actives have a fitted effect of over 60% in size
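Huh7 cells stably carrying a Rab9 promoter-luciferase reporter, 1500 cells per well in OP-MEM I with 10% FBS, treated with compound 24 hours at 37C. Luciferase activity read by luminescence after 10 minutes with Amplite reagent.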
Numbers without * were called inactive; u = inconclusive; x = not tested or not shown; [ ] = dose if it differs, or a comment. Rows were chosen to be rich in hits. Some 7.3% of all compounds tested hit in one or more screens of this group. Calls follow the shape of the dose curve; as a rule, active = well fitted curve in the direction sought with a large enough effect; inconclusive = small, poorly fitted or top-dose-only effect, or another doubt; inactive = no such curve, though single readings can be large; an effect the other way counts as inactive or inconclusive. Potency is read from the fitted curve at half-maximal effect.

SMILES	Luc counter	FLuc modulator	NPC1 promoter act	SMN2 splice enh	ELG1 genotoxic	Rab9 prom act
CC(C)ON([C@@H](C(=O)NO)C(C)C)S(=O)(=O)c1ccc(-c2ccccc2)cc1	x	x	-15%[46.1 µM]	x	x	-35%[46.1 µM]
c1ccc(COc2ccc(OCCCN3CCCC3)cc2)cc1	2%	3.4µM*	1µM*	6.3µM*	u	0.63µM*
O=C(COc1ccccc1[N+](=O)[O-])Nc1cccnc1	x	u	29%	x	u	u
O=C(Nc1ccc(OC(F)(F)F)cc1)c1cnccn1	x	12µM*	1.8µM*	x	u	2.8µM*
C[C@H]1CC2C3CCC4=CC(=O)C=C[C@]4(C)[C@@]3(Cl)[C@@H](O)C[C@]2(C)[C@@]1(O)C(=O)CO (stereo partly drawn)	x	x	3%[46.1 µM]	x	x	-2%[46.1 µM]
Cc1cc(NC(=O)c2cc(-c3ccccc3)on2)n(-c2ccccc2)n1	1%	1%	-2%	u	0%	-1%
O=[N+]([O-])c1ccc(-c2ccc(/C=N/O)o2)cc1	x	u	29%	x	u	23%
COc1cc(/C=N/NC(=O)c2sc3nc(C)cc(C)c3c2N)ccc1O	x	5.4µM*	-3%	x	9%	-7%
CCc1cccc(C)c1Nc1c(-c2ccc(SC)cc2)nc2sccn12	x	-14%	x	19%	x	x
COc1ccc(Nc2nc(-c3ccc(OC)cc3)cs2)cc1	1%	u	3.2µM*	u	u	1.6µM*
Cc1ccc(C(=O)Nc2cccc(C(=O)N/N=C/c3ccc(O)cc3)c2)cc1	x	0.67µM*	1.4µM*	x	12%	2µM*
CN(C)c1ccc(NC(=O)/C=C/c2ccccc2Cl)cc1	0%	1.2µM*	u	20µM*	u	2.5µM*
N#C/C(=C/c1ccc2c(c1)OCO2)C(=O)Nc1ccc(O)cc1	-2%	u	-7%	-10%	u	21%
Cc1ccc2c(c1)N=C(c1ccccc1)CC(C(Cl)Cl)=N2	x	8.5µM*	u	x	u	3.2µM*
O=c1c(CCc2ccccc2)nc2cnc(N3CCNCC3)nc2n1CCc1ccccc1	-4%	x	x	-45%	x	x
Cc1ccc(S(=O)(=O)NCCc2nnc3ccc(SCC(=O)Nc4ccc(OC(F)(F)F)cc4)nn23)cc1	x	5%	x	x	x	x
COc1ccc(CNC(=O)CSc2ncc(S(=O)(=O)c3ccc(Br)cc3)c(=O)[nH]2)cc1	x	u	x	-1%	x	x
COc1cccc2cc(C(=O)OCc3ccccc3)c(=O)oc12	x	6µM*	2%	x	4%	11%
Cc1cc(C)c2c(N)c(C(=O)Nc3ncc(C)s3)sc2n1	u	0.095µM*	-10%	-56%	u	u
Cc1ccn2c(C(=O)N/N=C/c3ccc(Cl)cc3)c(C)nc2c1	x	-4%	-2%	x	4%	-4%
CCOc1ccc(-c2nnc(-c3cccs3)o2)cc1	-9%	0.67µM*	0.71µM*	2µM*	u	0.63µM*
Cc1ccc2c(c1)N(C(=O)N1CCC(C(=O)NC3CCCCCC3)CC1)CC(C)O2 (stereo not drawn)	x	7%	x	x	x	x
COc1ccc(/C=C2\Oc3ccccc3C2=O)cc1	x	x	x	x	2.3µM*	x
CCOc1ccc(/C=C2\CCC(C3CCCC3)C2=O)cc1 (stereo not drawn)	x	0.54µM*	3.5µM*	x	u	4µM*
COc1cccc(/C=N/n2c(N)nc3ccccc32)c1OC	-2%	12µM*	u	u	5%	u
SMILES	Luc counter	FLuc modulator	NPC1 promoter act	SMN2 splice enh	ELG1 genotoxic	Rab9 prom act
O=C(Nc1ccc(C(F)(F)F)cc1)c1ccc2ncsc2c1	x	13µM*	3.5µM*	x	u	3.5µM*
CN(N=O)C(=O)N[C@H]1C(O)OC(CO)[C@@H](O)[C@H]1O (stereo partly drawn)	0%	x	x	x	x	x
COc1cccc(C(=O)NCCc2csc3nc(-c4ccccc4F)nn23)c1OC	x	-3%	x	x	x	x
Cc1ccc2nc(N/C(=N/S(=O)(=O)c3ccc(F)cc3F)c3ccccc3)sc2c1	x	u	1%	x	11%	11%
COc1ccc(NC(=O)c2oc3ccccc3c2NC(=O)c2cccc(F)c2)c(OC)c1	x	1%	x	-20%	x	x
COc1ccc(Cn2c(C(C)C)nc3sc4ccccc4c(=O)c3c2=O)cc1	x	5%	-3%	x	-5%	-9%
N#C/C(=C\c1cc([N+](=O)[O-])c(N2CCOCC2)cc1N1CCOCC1)c1nc2ccccc2[nH]1	3%	-2%	-2%	1%	-6%	-1%
COc1ccc(-c2cc(C(=O)Nc3cc(C)nn3-c3ccccc3)no2)cc1	0%	13µM*	-5%	15%	2%	-5%
CCOC(=O)c1ccc(N2C(=O)c3n[nH]c(-c4ccco4)c3C2c2ccc(OCC)cc2)cc1 (stereo not drawn)	x	-8%	x	2%	x	x
CC(=O)c1ccc(NC(=O)CCCN2C(=O)/C(=C/C(C)=C/c3ccccc3)SC2=S)cc1	2%	-4%	-3%	-20%	0%	5%
COC(=O)c1cc(C)nc(Sc2ccccc2N)n1	x	12µM*	-2%	x	-4%	8%
O=C(O/N=C1\C(=O)N(c2ccccc2)c2ccccc21)C1CC1	0%	-20%	-6%	-4%	-3%	8%
COc1ccc(NC(=O)c2cc(-c3ccccc3Cl)on2)cc1OC	x	7.6µM*	14%	x	7%	14%
Cn1ncc2c(NCc3ccc(F)cc3)ncnc21	x	2%	x	x	x	x
COCCCn1cnc2oc3nc4ccccc4nc3c2c1=O	-7%	7.6µM*	1.6µM*	10µM*	2.1µM*	0.63µM*
COc1ccc(/C(C)=N/Nc2ccc(F)cc2F)c(O)c1	-1%	11µM*	10%	u	u	u
COC(=O)c1ccc2c(CCO)c[nH]c2c1	x	24µM*	u	x	u	29%
Cc1ccnc(N2C(=O)c3ccccc3C2O)c1 (stereo not drawn)	11µM*	6µM*	1µM*	11µM*	1.8µM*	u
Cc1ccc(NC(=O)c2ccc(Cl)cc2Cl)cc1O	x	8.5µM*	u	x	u	u
COC(=O)C/C=C/[C@@H](C)[C@@H](Cc1ccccc1Br)OC	1%	x	x	5%	x	x
CC(=O)Nc1ccc2c(c1)C(=O)c1ccccc1C2=O	-6%	4.8µM*	1.6µM*	13µM*	u	0.71µM*
O=C(Cc1cccs1)N/N=C/c1ccccc1	x	u	5%	x	12%	23%
